Shown is part of a subset that was picked to be rich in hits.
Methyltransferases = Primary Screen for Target Class Profiling of Small Molecule Inhibitors of Methyltransferases. actives 3.9% (n = 25,000). AID 1745853, 2022. calls only at 40 µM. purified enzyme, MTase-Glo SAH luminescence; stronger effect = lower value; call rule not given here
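Each enzyme was assayed with SAM and its substrate. SAH formation detected by MTase-Glo luminescence; single-point 40 uM screen[…].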
The depositor's hits bear a star; i = inactive; + = active, no number; ! = repeats disagree. On the % scale 0 is the no-effect control and ±100 the full control effect.

SMILES | Methyltransferases
O=C(O)/C=C/c1ccc(O)c(O)c1 | i
CCOc1ccc(-c2ccc(Cn3c(CC(C)(C)C(=O)O)c(SC(C)(C)C)c4cc(OCc5ccc(C)cn5)ccc43)cc2)cn1 | +
COc1ccccc1CCNC(=O)c1ncn2c1C(=O)N(C1CC1)C(C)(C(=O)NCc1ccc(F)cc1)C2 (stereo not drawn) | i
O=C(Nc1ccc(F)cc1)c1ccnc2[nH]ccc12 | i
O=C(C1CCCC1)N1CC2(CCN(Cc3ccccn3)C2)OCc2ccccc21 (stereo not drawn) | i
COc1cc(N2CCC(N3CCN(C)CC3)CC2)ccc1Nc1ncc(Cl)c(Nc2ccccc2S(=O)(=O)C(C)C)n1 | +
Cn1cc(-c2cnn3c(N)c(Br)c([C@@H]4CCCNC4)nc23)cn1 | +
CCCN1C(=O)c2cc(C(=O)NCc3ccc(F)cc3)nn2CC1(C)C(=O)NC1CCCC1 (stereo not drawn) | i
Cc1nn2c(c1-c1cccnc1N1CCOCC1)N(C(=O)c1cc3ccccc3n1C)CCC2 | i
COc1ccc2cc3n(c2c1)CC(C)(C(=O)NC1CCCCC1)N(CCCN1CCOCC1)C3=O (stereo not drawn) | i
Cn1c(CN2CCN3C(=O)NC[C@H]3C2)nc2ccccc21 | i
COc1ccc(C(=O)NC[C@@H]2CC[C@H]3C[C@@H]2C3(C)C)cc1 | i
Cc1ccc(NC(=O)N2Cc3c(sc4c3CCCC4)-n3cccc3C2c2cccc(F)c2)cc1F (stereo not drawn) | i
CCC(C)NC(=O)c1ccc2c(=O)n(Cc3ccccc3)c3nn(CC(N)=O)c(=O)n3c2c1 (stereo not drawn) | i
COC(=O)c1ncn2c1C(=O)N(Cc1ccccc1F)C(C)(C(=O)NC1CCCCCC1)C2 (stereo not drawn) | i
CN1CCCN(C[C@@H]2CN(C(=O)c3ccn(C)n3)C[C@@H]2CO)CC1 | i
Cc1cc(C)c(NC(=O)N(Cc2ccc3c(c2)Cc2ccccc2-3)C2CCCCCC2)c(C)c1 | +
COc1cc2c(NC(C)=O)c3n(c2cc1OC)CC(C)(C(=O)NC1CCCCCC1)N(CCC(C)C)C3=O (stereo not drawn) | i
O=C(C1CCC1)N1CCC(Cc2nncn2Cc2ccccc2)CC1 | i
CC1(C(=O)NC2CCCCCC2)Cn2nc(-c3ccco3)cc2C(=O)N1Cc1ccc(F)cc1 (stereo not drawn) | i
Cc1cc(C)c(S(=O)(=O)n2cc(C)cc2C)c(C)c1 | +
O=C(c1ccc(F)cc1)N1CCC2(CNc3ccccc3[S+](=O)([O-])N2)C1 (stereo not drawn) | i
Cc1cnc(C2CC2)n1C1CCCN(C(=O)c2ccoc2)C1 (stereo not drawn) | i
N#Cc1cnc2c(Cl)cc(NCc3cn(CCN4CCCCCC4)nn3)cc2c1Nc1ccc(F)c(Cl)c1 | +
CSc1ccc(CCNC(=O)c2oc3cc4sc(N(C)C)nc4cc3c2C)cc1 | i
SMILES | Methyltransferases
O=C(Nc1ccccc1C(F)(F)F)N1CCCC(Cn2cnc3cccnc32)C1 (stereo not drawn) | i
Cc1cc2c(cc1S(=O)(=O)N1CCN(c3ccc(F)cc3)CC1)n(C)c(=O)n2C | i
O=S(=O)(NCCC1=CCCCC1)c1cccc(-c2nc(-c3ccccc3)no2)c1 | i
Cc1ccc(NC(=O)c2sc(=S)n3c2[nH]c(=O)c2cc(Cl)ccc23)c(C)c1 | i
COc1cc(/C=C/c2cn(-c3ccc(C(=O)O)cc3)nc2/C=C/c2ccc(O)c(OC)c2)ccc1O | +
CC1(C)CC[C@]2(C(=O)O[C@@H]3O[C@H](CO)[C@@H](O)[C@H](O)[C@H]3O)CC[C@]3(C)C(=CCC4[C@@]5(C)CC[C@H](O[C@@H]6O[C@H](C(=O)O)[C@H](O)[C@H](O)[C@H]6O)C(C)(C)C5CC[C@]43C)[C@@H]2C1 (stereo partly drawn) | +
CCC(C)NC(=O)c1ccc2c(=O)n(C(C)C)c3nn(CC(=O)c4cccc(OC)c4)c(=O)n3c2c1 (stereo not drawn) | i
Cn1c2c(c3ccccc31)C(C(=O)NCc1ccccc1)N(c1ccccc1Cl)C(=O)CS2 (stereo not drawn) | i
CC1(C)COC(=O)[C@@H]1O[C@@H]1O[C@H](CO)[C@@H](O)[C@H](O)[C@H]1O | i
CN(CC(=O)N1CCOCC1)S(=O)(=O)c1ccc2c(c1)CCCC(=O)N2 | i
CC(C)CC(NC(=O)OCc1ccccc1)C(=O)NC(CC(C)C)C(=O)NC(CCC(=O)O)C(=O)Nc1ccc2ccccc2c1 (stereo not drawn) | i
COCc1nc(-c2ccc(OC3CN(C(=O)NCc4ccc(OC)cc4)C3)cc2)no1 | i
O=S(=O)(c1ccccc1)c1nnn2c1nc(N1CCCC1)c1cc(Cl)ccc12 | i
Cn1c(=O)c2ccc(C(=O)NC3CCCC3)cc2n2c(=O)n(Cc3cccc(F)c3)nc12 | i
COc1ccc(NC(=O)CSc2nnc3n(CCc4ccccc4)c(=O)c4ccccc4n23)cc1 | i
COc1cc2c(NC3CCN(C(C)C)CC3)nc(C3CCCCC3)nc2cc1OCCCN1CCCC1 | +!
CNc1nc(Nc2cnn([C@H]3CCN(C4COC4)C[C@@H]3F)c2Cl)ncc1C(F)(F)F | i
Nc1ncnc2c1c(-c1cccc(OCc3ccccc3)c1)cn2C1CC(CN2CCC2)C1 (stereo not drawn) | +
Cc1ccc(CN2CC(=O)N(Cc3ccccc3F)c3ccccc3S2(=O)=O)cc1 | i
O=C(O)CC(CCc1ccccc1)OC1OC(CO)C(O)C(O)C1O (stereo not drawn) | +
